Data on 40 molecules can be found in PubChem BioAssay (EPA / NIEHS).

Molecules are shown by their SMILES. The source made the active and inactive calls. The calls were made as follows: active = hit-call score of the fitted dose curve at least 0.9, where 1 is the maximum; inactive = score below 0.9.

This experiment is described as follows: ATG_Sox_CIS: Attagene CIS-FACTORIAL HepG2 Assay for human SRY-box transcription factor (SOX) (AID 2282960). Conditions: HepG2 Attagene cis-factorial SOX reporter, mRNA; actives raise or lower the signal. The procedure:
ATG_CIS is a cell-based, multiplexed-readout assay that uses HepG2, a human liver cell line, with measurements taken at 24 hours after chemical dosing in a 24-well plate.ATG_Sox_CIS is one of 52 assay component(s) measured or calculated from the ATG_CIS assay. It is designed to make measurements of mRNA induction, a form of inducible reporter, as detected with fluorescence intensity signals by Reverse transcription polymerase chain reaction (RT-PCR) and Capillary electrophoresis technology.Data from the assay component ATG_Sox_CIS was analyzed into 1 assay endpoint. This assay endpoint, ATG_Sox_CIS, was analyzed with bidirectional fitting relative to DMSO as the negative control and baseline of activity. Using a type of inducible reporter, measures of mRNA for gain or loss-of-signal activity can be used to understand the reporter gene at the transcription factor-level as they relate to the gene SOX1. Furthermore, this assay endpoint can be referred to as a primary readout, because this assay has produced multiple assay endpoints where this one serves a reporter gene function. To generalize the intended target to other relatable targets, this assay endpoint is annotated to the dna binding intended target family, where the subfamily is HMG box protein.
Human liver HepG2 cells are transiently transfected with multiple reporter transcription units (MRTUs) in 6-well plates using FuGene 6 reagent (Roche; 3 ml FuGene/1 mg DNA). The MRTU constructs are regulated by a cis-regulating element (promoter). […] A major difference between the CIS and TRANS system is that in CIS activities of endogenous TFs are measured, whereas the TRANS assay evaluates changes in activities of exogenous, chimeric NR-Gal4 proteins. […] At the end of 24 hour incubation, total RNA was isolated using TriZol reagent (Invitrogen). The isolated RNA is then reverse-transcribed using oligo(dT) primer and Mo-MLV reverse transcriptase (Invitrogen) with DNAse I (Ambion) treatment for 30 min. The one-tenth of the produced cDNA was amplified by PCR using Taq DNA polymerase (Invitrogen) and two reporter sequence-specific primers. The PCR products were fluorescently labeled by primer extension with 6-arboxyfluorescein (6-FAM) 5'-labeled reporter sequence-specific primer (2 min at 95 C, 20 s at 68 C and 10 min at 72 C) and these products were digested with 5U of HpaI (New England Biolabs) for 2h at 37 C. The fragments were purified using Qiaquick PCR columns (Qiagen), analyzed on an ABI 3130xL genetic analyzer (Applied Biosystems) with peak positions identified by using a set of X-rhodamine (ROX)-labeled MapMarker1000 molecular weight standards (BioVentures). The raw capillary electrophoresis data was processed using Attagraph software (Attagene).
For the molecule `NNC(N)=S`, the molecule was classed as inactive.
As for `CC(C)(C)N(NC(=O)c1ccc(Cl)cc1)C(=O)c1ccccc1`, the entry is “inactive”; as for `CCCCOCC1CO1` (stereo not given), “inactive”; as for `CCOC(=O)c1ccccc1N`, “inactive”.
With `Cc1ccc(N)cc1N` the entry was “inactive”; with `COP(=O)(O)OC`, “inactive”.
For the molecule `NC(=O)C(F)(F)C(F)(F)F`, the molecule was called inactive.
As to `O=c1[nH]c2ccccc2c(=O)o1`, the molecule was classed as inactive.
With `CCOP(=S)(OCC)SCn1nnc2ccccc2c1=O` the entry was “inactive”; with `O=S(=O)(F)C(F)(F)C(F)(F)C(F)(F)C(F)(F)C(F)(F)C(F)(F)C(F)(F)C(F)(F)F`, “inactive”.
Regarding `O=[N+]([O-])c1ccc(Cl)c(Cl)c1`, the outcome was inactive.
As for `CCCCOCCOP(=O)(OCCOCCCC)OCCOCCCC`, the entry is “inactive”.
With `N#C/C=C/c1ccccc1` the entry was “inactive”; with `CCNc1nc(Cl)nc(NC(C)(C)C)n1`, “inactive”.
For the molecule `N#Cc1ccc(O)cc1`, the call was inactive.
Take `CCCCc1ccc(O)cc1`: the outcome was inactive.
With `CCCCN(CCCC)N=O` the entry was “inactive”; with `CC(C)(C)c1ccccc1OP(=O)(Oc1ccccc1)Oc1ccccc1`, “inactive”.
With `O=NN1CCCC1` the entry was “inactive”; with `ClC(Cl)(Cl)c1ccccc1`, “inactive”.
With `CCC(C)(C)c1ccc(O)cc1` the entry was “inactive”; with `O=[N+]([O-])c1ccccc1`, “inactive”; with `ClC(Cl)c1ccccc1`, “inactive”.
As for `N#Cc1c(-c2ccc(Cl)cc2)[nH]c(C(F)(F)F)c1Br`, the molecule was classed as inactive.
With `FC(F)(F)C(F)(C(F)(F)F)C(F)(F)C(F)(F)CC1CO1` (stereo not given) the entry was “inactive”; with `COC(N)=O`, “inactive”.
With `c1ccc2c(c1)Nc1ccccc1S2` the entry was “inactive”; with `C=CC(=O)OCC(CC)(COC(=O)C=C)COC(=O)C=C`, “inactive”.
`CCCCCCCc1ccc(O)cc1`: the molecule was classed as inactive.
As to `ClC(Cl)=C(c1ccc(Cl)cc1)c1ccccc1Cl`, the outcome was inactive.
As to `COP(=O)(CCC(=O)NCO)OC`, the molecule was classed as inactive.
With `O=P(Oc1ccccc1)(Oc1ccccc1)Oc1ccccc1` the entry was “inactive”.
With `O=C(O)C(F)(F)C(F)(F)C(=O)O` the entry was “inactive”; with `O=C(CBr)OCc1ccccc1`, “inactive”; with `Cc1c([N+](=O)[O-])cc2c(c1[N+](=O)[O-])C(C)(C)CC2(C)C`, “inactive”.
As for `c1nc[nH]n1`, the entry is “inactive”; as for `CCOP(=S)(OCC)SCSCC`, “inactive”; as for `Oc1ccc(I)cc1`, “inactive”.
In the case of `OCC(F)(F)OC(F)(F)C(F)(F)OC(F)(F)C(F)(F)OC(F)(F)F`, the molecule was called inactive.
As for `O=C(O)C(Cl)Cl`, the entry is “inactive”.
